Results: PubChem BioAssay AID1159580 (chemical genetic matrix, 2015)
The whole screen tested about 5,500 compounds, of which about 2,000 (36%) were called active. Roughly 18% stayed inconclusive and do not appear here. Rule as the data show it: active = normalized growth mostly below about 0.91 (no sharp cut-off); inconclusive = no clear call, values can overlap the other calls; inactive = mostly above about 0.92. The list shows a part of the results.

Assay: chemical genetic growth profiling, strain panel (AID 1159580);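 also: tested at 20 µM; growth read once vehicle control cultures reached saturation at 30 °C; 1 = growth at the plate median or of vehicle wells; lower values mean less growth of the strain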
Conditions: S. cerevisiae deletion strains, growth OD

Measured: normalized growth

CCOC(=O)c1c(C)n(-c2ccccc2)c2ccc(O)cc12
inactive: locus YAL013W, strain DEP1, active compounds read low 0.998 | locus YBR229C, strain ROT2, active compounds read low 1 | locus YDL101C, strain DUN1, active compounds read low 0.995 | locus YDR150W, strain NUM1, active compounds read low 1 | locus YEL061C, strain CIN8, active compounds read low 0.965 | locus YGR078C, strain PAC10, active compounds read low 0.995 | locus YHR030C, strain SLT2, active compounds read low 0.923 | locus YHR087W, strain rtc3, active compounds read low 0.993 | locus YJR043C, strain POL32, active compounds read low 1.03 | locus YJR075W, strain HOC1, active compounds read low 0.989 | locus YLR039C, strain RIC1, active compounds read low 1.02 | locus YLR058C, strain SHM2 (second series), active compounds read low 0.985 | locus YLR085C, strain ARP6, active compounds read low 0.931 | locus YLR262C, strain YPT6, active compounds read low 0.984 | locus YML094W, strain GIM5, active compounds read low 0.94 | locus YMR219W, strain ESC1, active compounds read low 0.999 | locus YMR263W, strain SAP30, active compounds read low 0.956 | locus YNL128W, strain TEP1, active compounds read low 0.99 | locus YNL153C, strain GIM3, active compounds read low 0.976 | locus YNL322C, strain KRE1, active compounds read low 0.998 | locus YNR030W, strain Alg12, active compounds read low 0.963 | locus YPL055C, strain LGE1, active compounds read low 0.982 | locus YPL241C, strain CIN2, active compounds read low 0.979 | locus YPR135W, strain CTF4, active compounds read low 0.911
